The list is not random: actives were taken first. Their share in the collection is about 10%.
HEK293 tox = cytotoxic compounds in HEK 293 cells. HEK 293 viability, ATP luminescence (CellTiter-Glo), 48-72 h. Potency, µM (highest dose often 115 µM), most hits filed as inhibitors. 94,000 compounds, 6.6% hits; further: nearly all actives have a fitted effect of over 60% in size
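250 HEK 293 cells/well; compound by pintool; incubated 48 or 72 hr at 37 degree Celsius; CellTiter-Glo added, 10 min RT, luminescence imaged.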
hNpr1 antagonist = antagonists of human natriuretic peptide receptor Npr1; P16066; HEK293 hNpr1 GloSensor cGMP, ANP-stimulated luminescence; Potency, µM (doses to about 46.3 µM), actives largely listed as inhibitors; 76,000 compounds, 1.6% hits; AID 1347048; calls by dose curve; further: nearly all actives have a fitted effect of over 60% in size
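HEK293 cells stably expressing human Npr1 and cGMP GloSensor pGS-40F, loaded 2 h with 2% GloSensor reagent, given compound 30 min at room temperature. Luminescence read before and 20 min after 0.1 nM hNppA.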
GPT2 inhibitor = blocks human glutamate pyruvate transaminase 2; Q8TD30; Potency, µM (series often up to 57.7 µM), actives largely listed as inhibitors; Recombinant GPT2, coupled pyruvate oxidase/HRP Amplex Red fluorescence; 100,000 compounds, 0.25% hits; further: nearly all actives have a fitted effect of over 60% in size
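GPT2 10ng/uL, a-KG 250uM, L-Ala 2mM, HEPES pH7.5 + 0.0001% Tween; 30 min RT. Then Amplex mix (PO/HRP/ThPP), 30 min RT dark, fluorescence. AOA 50uM used as positive control.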
FLuc inh = inhibitors of firefly (Photinus pyralis) luciferase. P08659. purified P. pyralis luciferase, luminescence, biochemical. Potency, µM (doses to about 115 µM), hits mostly inhibitors. 76,000 compounds, 2.5% hits. AID 1347043; further: nearly all actives have a fitted effect of over 65% in size
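Luminescence read by CCD imaging after purified firefly luciferase (10nM final) was added to substrate buffer holding 10uM D-luciferin and 10uM ATP, pH 7.5, pre-dosed with compound.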
3T3 cytotox = NIH 3T3 cell cytotoxicity | AID 1345082 | NIH 3T3 viability, CellTiter-Glo ATP luminescence, 48-72 h | 94,000 compounds, 4.3% hits | Potency, µM (top dose mostly 96.7 µM), usual class: inhibitors; further: nearly all actives have a fitted effect of over 55% in size
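Luminescent ATP readout (CellTiter-Glo, 10 min RT) after 48 or 72 hr compound exposure of NIH 3T3 cells seeded at 400 cells/well in 1536-well format; quantitative HTS.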
Each line names hits and unclear results; the compound was inactive in the other large screens. Unless noted, the call rests on the fitted dose curve; in most records, active means well fitted curve in the direction sought with a large enough effect; inconclusive means small, poorly fitted or top-dose-only effect, or another doubt; inactive means no such curve, though single readings can be large; an effect the other way counts as inactive or inconclusive.

CN(C)CCC(=O)N1Cc2ccccc2CC2(CCCN2Cc2cccnc2)C1 (stereo not given)	none (no result: hNpr1 antagonist, FLuc inh)
O=c1n(CC2CC2)nc2n1CCN(S(=O)(=O)c1ccc(Cl)s1)CC2	none
Cc1ncsc1CN1CCC[C@H]1C(=O)N1CCCCCCNC(=O)CC1	FLuc inh inconclusive
CNC(=O)CCn1ncc2cc(OCc3ccccc3-c3cnn(C)c3)ccc21	HEK293 tox inconclusive, 3T3 cytotox inconclusive
COc1ccc(OC)c(CN2CCNc3cc(-c4ccccc4)ncc3C2)c1	HEK293 tox 112µM, FLuc inh 40µM, 3T3 cytotox inconclusive
CCC(C(=O)NCCn1ccn2nc(-c3cccc(OC)c3)cc2c1=O)c1ccccc1 (stereo not given)	HEK293 tox inconclusive, hNpr1 antagonist inconclusive, FLuc inh 14µM, 3T3 cytotox inconclusive
O=C1COc2ccc(-c3ccsc3)nc2CN1Cc1ccccc1	HEK293 tox 100µM, 3T3 cytotox inconclusive
CC(C)Cc1cnc(-c2cccnc2)[nH]1	3T3 cytotox inconclusive (no result: hNpr1 antagonist, FLuc inh)
CCCNc1cc(N2CCC(CCC(=O)Nc3cccc(C)c3)CC2)ncn1	GPT2 inhibitor inconclusive, FLuc inh 20µM
COc1ccc(Cn2c3c(c(=O)n2Cc2ccccc2)CCN(C(=O)c2ccnn2C)C3)cc1	3T3 cytotox 35µM
Cc1cn2nc(C(=O)N3CCC(C(=O)NCCc4ccccc4)CC3)cc2c(=O)[nH]1	none
CC(=O)N1CCCN(CC[C@H]2CN(C(=O)c3ccc(C(F)(F)F)cc3)CC[C@H]2CC(=O)O)CC1	none
COc1ccc(NC(=O)c2ccc3c(c2)N(C)C2CCCN2C3=O)cc1OC (stereo not given)	HEK293 tox inconclusive
Cc1ccc(Nc2ccnc(N3CCCC(C(=O)NCc4ccc(C(F)(F)F)cc4)C3)n2)cc1 (stereo not given)	none (no result: hNpr1 antagonist, FLuc inh)
CN(C)c1cccc(C(=O)NCC2CCN(c3cc(-c4ccccc4)[nH]n3)CC2)c1	HEK293 tox inconclusive, GPT2 inhibitor inconclusive, FLuc inh 16µM, 3T3 cytotox inconclusive
CN1CCN(CC(=O)N2CCCC(c3ccc(Cl)cc3)C2)C1=O (stereo not given)	HEK293 tox inconclusive
COc1ccc(-c2noc(-c3nnn4c3COC(c3ccc(C)cc3C)C4)n2)cc1F (stereo not given)	none
CC1=C[C@@H](CNC(=O)C2CCCCC2)[C@H](C(C)C)C[C@H]1Cc1nc2c(C)cccc2[nH]1	HEK293 tox inconclusive, 3T3 cytotox 25µM
COc1ccccc1C(=O)N1CCCn2nc(C)c(-c3ccccc3N3CCCC3)c21	HEK293 tox 56µM, 3T3 cytotox inconclusive
CNC(=O)CCn1ncc2cc(OCc3ccccc3-c3cc(F)cc(OC)c3)ccc21	HEK293 tox 70.8µM, 3T3 cytotox inconclusive
CCc1ccc(C(=O)N2CCC3(CC2)N=C(c2ccc(C)cc2)NO3)cc1	HEK293 tox inconclusive, hNpr1 antagonist inconclusive, FLuc inh 40µM
CC(C)=CCC[C@](C)(O[C@@H]1O[C@H](CO[C@@H]2OC[C@H](O)[C@H](O)[C@H]2O)[C@@H](O)[C@H](O)[C@H]1O)[C@H]1CC[C@]2(C)[C@@H]1[C@H](O)C[C@@H]1[C@@]3(C)CC[C@H](O[C@@H]4O[C@H](CO)[C@@H](O)[C@H](O)[C@H]4O[C@@H]4O[C@H](CO)[C@@H](O)[C@H](O)[C@H]4O)C(C)(C)[C@@H]3CC[C@]12C	none (no result: HEK293 tox, hNpr1 antagonist, FLuc inh, 3T3 cytotox)
COCCNc1ncc(-c2cccc(F)c2)c2c1OCC2	HEK293 tox inconclusive, FLuc inh 79µM, 3T3 cytotox inconclusive
Clc1ccc(-c2cnc3n2C[C@H](CNC2CCOCC2)OC3)cc1	HEK293 tox inconclusive, GPT2 inhibitor inconclusive, 3T3 cytotox 89µM
CCCCc1nn(CC(=O)N2CCC(c3ccccc3)CC2)c(=O)n1CC	none
CCn1nc(-c2ccc3c(c2)OCCO3)nc1N(C)C	GPT2 inhibitor inconclusive, FLuc inh 39.8µM
COc1ccc(CN2CC3(COCC2=O)CN(c2ccccc2)C3)cc1F	HEK293 tox inconclusive, 3T3 cytotox inconclusive
O=C1COc2ccc(-c3ccc(F)c(Cl)c3)nc2CN1Cc1nc2ccccc2s1	HEK293 tox 50.1µM, 3T3 cytotox inconclusive
Cc1cccc(CN2CCCC(O)(CNCc3ncccc3C)C2=O)c1 (stereo not given)	HEK293 tox inconclusive, 3T3 cytotox 14µM
Cc1noc([C@@H](C)NS(C)(=O)=O)c1C(=O)O	none
CNc1nccc(N2CCC(CC(=O)NCCC(C)C)CC2)n1	HEK293 tox 31.6µM, 3T3 cytotox inconclusive
CC(=O)Nc1ccc(-c2nnc3n2CCN(C(=O)c2ccc(C)cc2)C3)cc1	none (no result: hNpr1 antagonist, GPT2 inhibitor, FLuc inh)
O=C1NC(=NC2CCCCC2)C2(CCCN(CC3CC3)C2)N1c1cc(F)cc(F)c1 (stereo not given)	HEK293 tox 10µM, 3T3 cytotox 31.6µM (no result: hNpr1 antagonist, FLuc inh)
Cc1ccccc1N1CCCN(Cc2cccc(CCN)c2)CC1	HEK293 tox 28.2µM, GPT2 inhibitor inconclusive, 3T3 cytotox inconclusive
COc1cccc(-c2ccc(C(=O)N3CCC(C(=O)NCc4ccc5c(c4)OCO5)CC3)cc2)c1	HEK293 tox inconclusive, 3T3 cytotox inconclusive (no result: hNpr1 antagonist, FLuc inh)
Oc1cc(-c2csc3ccccc23)cc2c1OCCNC2	HEK293 tox 20µM, 3T3 cytotox inconclusive
COc1ccc(-c2cn3c(n2)CO[C@@H](CNC(=O)c2ccccc2OC)C3)cc1	HEK293 tox 71µM, FLuc inh inconclusive
COc1ccc(-c2cc3c(cn2)CN(Cc2ccccc2)CCN3)cc1OC	HEK293 tox inconclusive, FLuc inh inconclusive, 3T3 cytotox 44.7µM
c1cc(-c2cc(-c3ccc(N4CCOCC4)nc3)cn3cncc23)ccn1	HEK293 tox inconclusive, 3T3 cytotox inconclusive
CCOC(=O)Cc1csc(NC(=O)C2CC(=O)N(c3n[nH]c4cccc(F)c34)C2)n1 (stereo not given)	HEK293 tox inconclusive
COc1ccccc1Nc1ncc2c(n1)CN(C(=O)c1ccc(Cl)cc1)CCN2	HEK293 tox inconclusive, 3T3 cytotox inconclusive
Cc1ccc(NC(=O)C2CCCN(c3cn[nH]c(=O)c3)C2)cc1C (stereo not given)	none
C[S+](=O)([O-])N1CCNc2cnc(Nc3cccc(C(F)(F)F)c3)nc2C1	HEK293 tox inconclusive, hNpr1 antagonist inconclusive, FLuc inh inconclusive, 3T3 cytotox inconclusive
COCCn1cc(C(=O)NC2CCCc3c2[nH]c2ccccc32)c2ccccc2c1=O (stereo not given)	HEK293 tox 45µM, GPT2 inhibitor inconclusive, 3T3 cytotox inconclusive
CC1(C)CC(NC(=O)C2CCN(c3nc(-c4ccccc4)nc4c3CCC4)CC2)CCO1 (stereo not given)	HEK293 tox inconclusive, 3T3 cytotox inconclusive
